Results taken from ChEMBL document CHEMBL4513216, “Probing the Open Global Health Chemical Diversity Library for Multistage-Active Starting Points for Next-Generation Antimalarials” (ACS Infect Dis, 2020).
The campaign covered roughly 68,000 compounds. About 2,700 (4%) showed an effect of 50% or more. The list comes from a sample in which strong results are over-represented; it also holds similar structures and randomly drawn compounds.

system: Plasmodium berghei; experiment: Screen against P. berghei liver stage (PbLuc), transformed with Luciferase, at 2uM; format: functional, HepG2; settings: tested at 2 uM

Question: `CCCS(=O)(=O)N1CCC2(CCC(=O)N(CCc3cccnc3)C2)CC1` was tested. Which INHIBITION did it give?
Answer: 31.96%

Question: With `CCN1CCN(C2CCN(Cc3cc(C)on3)CC2)C1=O` as the compound, how does the INHIBITION read?
Answer: -14.11%

Question: Which INHIBITION does the source give for `Cn1cncc1C(=O)N1C[C@@H]2CCN(c3cnccn3)C[C@@H]2C1` here?
Answer: 5.44%

Question: Which INHIBITION does the source give for `c1cnnc(N2CCCC2CNCc2nc(-c3cccs3)no2)c1` (stereo not drawn) here?
Answer: -8.75%

Question: Which INHIBITION does the source give for `CC1(C)CNC(=O)c2nc(C3CCCN(C(=O)C4CC4)C3)[nH]c2C1` (stereo not drawn) here?
Answer: 73.68%

Question: `CCOc1cccc(CCNC(=O)Cc2cccc(O)c2)n1` was tested. Which INHIBITION did it give?
Answer: 26.74%

Question: For `Cc1nn(C)c2cn(C(C)C(=O)NCc3ccncc3)nc12` (stereo not drawn), which INHIBITION is on record?
Answer: 22.13%

Question: Which INHIBITION does the source give for `CN(C)Cc1cnc(C2CCN(C(=O)c3ccccc3F)C2)[nH]1` (stereo not drawn) here?
Answer: -17.01%

Question: `O=C1NCCN(Cc2cccnc2)C1CC(=O)N1CCc2n[nH]cc2C1` (stereo not drawn) was tested. Which INHIBITION did it give?
Answer: -3.25%

Question: `CN(CC(=O)N1CC(C)(C)[C@@](C)(O)C1)Cc1ccncc1` was tested. Which INHIBITION did it give?
Answer: 32.07%

Question: `CCCc1nnsc1C(=O)N1CCCC1(C)C(=O)N1CCOCC1` (stereo not drawn) was tested. Which INHIBITION did it give?
Answer: 5.76%

Question: How did the INHIBITION turn out when `O=C(CCOc1ccc(F)cc1)N1CCCC1Cn1cccn1` (stereo not drawn) was run?
Answer: 70.27%

Question: Which INHIBITION does the source give for `C[S+]([O-])c1nncn1CC(=O)c1ccc(Br)cc1` (stereo not drawn) here?
Answer: -59.71%

Question: With `CCCc1noc(C2CC(=O)N(Cc3ccccc3)C2)n1` (stereo not drawn) as the compound, how does the INHIBITION read?
Answer: 39.58%

Question: `CC(C)(C)c1cc(CNC(=O)c2cc(COc3ccccc3)[nH]n2)[nH]n1` was tested. Which INHIBITION did it give?
Answer: -103.13%

Question: With `CCN1CCC(CC(=O)NCc2nc(C)cc(C)n2)CC1` as the compound, how does the INHIBITION read?
Answer: -28.09%

Question: Which INHIBITION does the source give for `CN1CCC2(CC1)CN(C)C(=O)C[C@@H]2C(F)(F)F` here?
Answer: 6.22%

Question: `CCc1csc(C2CCCN(C(=O)c3ccc(OC)nn3)C2)n1` (stereo not drawn) was tested. Which INHIBITION did it give?
Answer: 11.18%

Question: For `FC(F)(F)c1[nH]nc2c1CN(Cc1ccccc1)CC2`, which INHIBITION is on record?
Answer: 57.77%

Question: Which INHIBITION does the source give for `O=C(N1CCCC1)N1CCC2(CC1)C(=O)N(CC1CC1)c1ccccc12` here?
Answer: 31.5%

Question: How did the INHIBITION turn out when `CN(C)c1ncccc1CNC(=O)NCc1ccco1` was run?
Answer: 37.15%

Question: For `CCS(=O)(=O)N1CCC(Nc2c(F)cc(C#N)cc2F)CC1`, which INHIBITION is on record?
Answer: 55.17%

Question: For `CN1CCOC(CNC(=O)COc2ccc(F)cc2F)C1` (stereo not drawn), which INHIBITION is on record?
Answer: -7.88%

Question: Which INHIBITION does the source give for `CN(CC(O)CO)C(=O)c1coc(COc2cccc(F)c2)n1` (stereo not drawn) here?
Answer: -5.13%

Question: How did the INHIBITION turn out when `Cc1noc(C2CCCN(C(=O)c3ccc(Br)o3)C2)n1` (stereo not drawn) was run?
Answer: 3.9%

Question: Which INHIBITION does the source give for `Cc1cccc(-n2nc(CC(C)C)nc2CS(C)(=O)=O)c1` here?
Answer: 3.92%

Question: For `CN1CCNC(=O)C12CCN(Cc1ccco1)CC2`, which INHIBITION is on record?
Answer: 27.42%

Question: Which INHIBITION does the source give for `C[C@@H](NC(=O)c1cnccn1)c1c(-c2ccc(F)cc2)noc1C(=O)O` here?
Answer: 34.79%

Question: With `Cc1cc(CC(=O)N(C)Cc2cccc(OC(C)C)c2)n[nH]1` as the compound, how does the INHIBITION read?
Answer: -75.84%

Question: `CC(=O)N1CCN(C(=O)c2snnc2C)[C@H]2CS(=O)(=O)C[C@H]21` was tested. Which INHIBITION did it give?
Answer: -3.73%

Question: Which INHIBITION does the source give for `NC(=O)C1CCCN1c1cc(N2CCc3ccccc3C2)ncn1` (stereo not drawn) here?
Answer: -4.95%

Question: For `CCc1cn[nH]c1C1CCCN(C(=O)c2ncoc2C(C)C)C1` (stereo not drawn), which INHIBITION is on record?
Answer: 27.85%

Question: With `CCN(Cc1ccc(C#N)cc1F)C(=O)C(C)(C)C` as the compound, how does the INHIBITION read?
Answer: 0.53%

Question: For `Cc1ccccc1CC(C)NC(=O)Nc1cnn(CC(N)=O)c1` (stereo not drawn), which INHIBITION is on record?
Answer: 81.1%

Question: How did the INHIBITION turn out when `Cn1cc(C(=O)NCc2ccc(N3CCCC3)nc2)ccc1=O` was run?
Answer: -0.05%

Question: For `O=C(NCc1noc(C2CCCO2)n1)c1cn2ccsc2n1` (stereo not drawn), which INHIBITION is on record?
Answer: 22.09%

Question: `Nc1nnc(SCC(=O)c2cc3c(cc2Cl)NC(=O)C3)s1` was tested. Which INHIBITION did it give?
Answer: 9.42%

Question: For `Cc1nc(COC[C@]23COC[C@H]2CN(Cc2ccoc2)C3)cs1`, which INHIBITION is on record?
Answer: 18.57%

Question: How did the INHIBITION turn out when `COc1ccc(CC(=O)N(C)c2cccnc2N(C)C)c(Cl)c1` was run?
Answer: 54.29%

Question: With `CCc1nc(CN(C)C2CCN(CCS(C)(=O)=O)C2)no1` (stereo not drawn) as the compound, how does the INHIBITION read?
Answer: 50.72%

Question: For `COc1ccc(OC)c(C2CCN(c3ccc4cc[nH]c4n3)C2)c1` (stereo not drawn), which INHIBITION is on record?
Answer: 29.98%

Question: With `Cc1ccc2c(c1)CN(CC(=O)NCCc1ccc(F)cc1)CC(C)O2` (stereo not drawn) as the compound, how does the INHIBITION read?
Answer: -16.71%

Question: Which INHIBITION does the source give for `NC(=O)CN1CCCC(CCCc2ccccn2)(C(N)=O)C1` (stereo not drawn) here?
Answer: 12.8%

Question: For `CC(C)N1CCOC(Cc2nn3c(Cc4ccccc4)nnc3s2)C1` (stereo not drawn), which INHIBITION is on record?
Answer: 20.29%

Question: How did the INHIBITION turn out when `CC(=O)N1CCCN(C(=O)NCCNc2cnccn2)CC1` was run?
Answer: 64.71%

Question: How did the INHIBITION turn out when `CN(CCc1cccc2ccccc12)Cc1nc(N)nc(N(C)C)n1` was run?
Answer: -3.1%

Question: How did the INHIBITION turn out when `COc1ccc(CCNC(=O)N2CCN(C)[C@@H]3CS(=O)(=O)C[C@@H]32)cc1` was run?
Answer: 43.44%

Question: `CN1CCN2C(=O)N(C3CCCCC3)C[C@H]2C1` was tested. Which INHIBITION did it give?
Answer: -22.32%

Question: `FC(F)(F)c1cccc(OC2CCN(Cc3c[nH]cn3)CC2)c1` was tested. Which INHIBITION did it give?
Answer: -6.65%

Question: With `CCCc1nc(CN2CCOC(Cn3cncn3)C2)cs1` (stereo not drawn) as the compound, how does the INHIBITION read?
Answer: 53.98%

Question: `CC(C)c1nc2c(n1C)CCN(CC(=O)Nc1nccs1)C2` was tested. Which INHIBITION did it give?
Answer: -15.91%

Question: With `CC(C)c1noc(CS(=O)(=O)CC(=O)NCc2cccs2)n1` as the compound, how does the INHIBITION read?
Answer: 20.74%

Question: Which INHIBITION does the source give for `COC(=O)CC1CCCCN1CC(=O)Nc1cc(F)ccc1F` (stereo not drawn) here?
Answer: 30.82%
